# MEKK2wt PB1 HTS = modulators of MEK5 binding to wildtype MEKK2, primary screen, biochemical, multiplex bead flow cytometry, Alexa488-MEK5; Mitogen-activated protein kinase kinase kinase 2 (Homo sapiens), Q9Y2U5; Alexa488-MEK5 binding to MEKK2 WT; actives lie on both sides; binding response (% of control), % at 10 µM; 290,000 tested, 1.1% active; AID 1531, 2009; in the data active = binding response below about 67% or above about 130%; inconclusive = no clear call, values can overlap the other calls; inactive = in between
# UBC13 polyUb = UBC13 polyubiquitin chain formation inhibitors, primary screen, biochemical, TR-FRET, uHTS. Ubiquitin-conjugating enzyme E2 N (Homo sapiens), P61088. 330,000 tested, 0.47% active. inhibition, % at 20 µM; in the data active = inhibition above about 45%, passing the limit was not always enough; inconclusive = no clear call, values can overlap the other calls
# Target sequence (P61088 whole entry, looked up): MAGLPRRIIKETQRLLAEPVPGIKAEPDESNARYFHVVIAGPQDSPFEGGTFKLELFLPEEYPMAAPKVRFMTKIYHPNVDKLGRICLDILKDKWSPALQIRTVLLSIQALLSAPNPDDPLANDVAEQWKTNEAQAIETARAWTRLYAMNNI
# MEKK3 PB1 HTS = modulators of MEKK3-MEK5 PB1 binding, primary screen, biochemical, wildtype MEKK3, multiplex bead flow cytometry, Alexa488-MEK5; bead-based flow cytometry, Alexa488-MEK5 binding to MEKK3; actives lie on both sides; 0 = blocked by unlabeled MEK5, 100 = vehicle; binding response (% of control), % at 10 µM; 290,000 tested, 1.4% active; AID 1529, 2009;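 active = binding response more than 3 SD above or below the average of its plate-row segment, actives on both sides; inconclusive = wells at one plate position flagged as instrument error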;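 also: Alexa488 bead fluorescence after subtracting the streptavidin-only scavenger bead signal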
# MEKK2mut PB1 HTS = MEK5 binding signal on mutant MEKK2 PB1, primary screen, biochemical, multiplex bead flow cytometry, Alexa488-MEK5. Alexa488-MEK5 binding to MEKK2 mutant. percent response, % at 10 µM. 290,000 tested, 0.35% active; in the data active = percent response above about 24%, passing the limit was not always enough
# Rce1 inhib = yeast Rce1p protease inhibitors, primary screen, biochemical, fluorescence, cell-free homogeneous. calls only. 290,000 tested, 0.27% active. yeast membranes, quenched prenylated peptide cleavage fluorescence. CAAX prenyl protease 2 (Saccharomyces cerevisiae (strain ATCC 204508 / S288c)), Q03530;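 active = fall in fluorescence gain of 50% or more versus controls, with final raw signal at or below 3038400; inconclusive = same 50% fall but final raw signal above 3038400; inactive = fall in fluorescence gain under 50%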;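 also: plate controls were neutral control wells for no effect and wells lacking membranes for full effect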
# Target sequence (Q03530 whole entry, looked up): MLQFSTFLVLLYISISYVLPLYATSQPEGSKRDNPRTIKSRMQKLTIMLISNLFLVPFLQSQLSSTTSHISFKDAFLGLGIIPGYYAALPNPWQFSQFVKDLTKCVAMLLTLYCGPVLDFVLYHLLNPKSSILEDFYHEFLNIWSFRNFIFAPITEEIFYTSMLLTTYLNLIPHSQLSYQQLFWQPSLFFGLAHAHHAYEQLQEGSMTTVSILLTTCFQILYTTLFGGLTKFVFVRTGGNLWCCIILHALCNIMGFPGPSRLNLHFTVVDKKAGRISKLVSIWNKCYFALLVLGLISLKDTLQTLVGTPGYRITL
# MEKK2wt confirm = modulators of MEK5 binding to wildtype MEKK2, confirmation, biochemical, single concentration, multiplex bead flow cytometry. 5,900 tested, 2.4% active. AID 1892, 2009. shares compounds with MEKK3 PB1 HTS. Alexa488-MEK5 binding to MEKK2 WT; actives lie on both sides. binding response (% of control), % at 10 µM; in the data active = binding response below about 16% or above about 210%; inactive = in between
# MEKK2mut-MEK5 = mutant MEKK2 PB1-MEK5 binding signal retest – biochemical, single concentration, multiplex bead flow cytometry, confirmation. shares compounds with MEKK3 PB1 HTS. Alexa488-MEK5 binding to MEKK2 mutant. percent response, % at 10 µM. 5,900 tested, 2% active. AID 1893, 2009; in the data active = percent response mostly above about 71%, no sharp cut-off; inactive = mostly below about 38%;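 also: higher means compound restores mutant binding toward wildtype level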
# MEKK3-MEK5 inh = MEKK3 wild-type PB1 binding to MEK5, inhibitors, confirmation, biochemical, bead multiplex flow cytometry, single concentration, wildtype; binding response (% of control), % at 10 µM; 5,900 tested, 1.8% active; AID 1894, 2009; shares compounds with MEKK3 PB1 HTS; Alexa488-MEK5 binding to MEKK3; active compounds read low;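 active = binding response below 72% of control, or above a set upper limit, though filed actives all read lower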;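 also: 100% = DMSO only wells and 0% = binding blocked by excess unlabeled MEK5; lower values mean stronger disruption of MEK5 binding to MEKK3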
# * = called active by the depositor; i = inactive; ? = inconclusive; nt = no result given; [ ] = another dose, or the depositor's remark. Rows were chosen to be rich in hits. Some 2.5% of all compounds tested hit in one or more screens of this group.
SMILES,MEKK2wt PB1 HTS,UBC13 polyUb,MEKK3 PB1 HTS,MEKK2mut PB1 HTS,Rce1 inhib,MEKK2wt confirm,MEKK2mut-MEK5,MEKK3-MEK5 inh
CCC(C)NC(=O)Cc1cn(C)c2ccccc12 (configuration not stated),3.0*[inhibitor],-7,3.0*[inhibitor],-14,nt,102,-12,96
CCSC1=N/C(=C\c2ccccc2)C(=O)N1c1ccc(OC)cc1,70,0,74*[inhibitor],-13,i,100,1,107
CC(C)(C)C(=O)COC(=O)c1cc2ccccc2cc1O,76,-9,67*[inhibitor],-18,i,98,7,102
C/C(=N\NC(=O)c1ccc(O)cc1)c1ccc2c(c1)OCCO2,nt,-1,nt,nt,nt,nt,nt,nt
COC(=O)C(Cc1ccc(O)cc1)NC(=O)C(C)Oc1ccccc1 (configuration not stated),-5.0*[inhibitor],-2,0.0*[inhibitor],-39,i,106,8,107
COc1ccccc1CNc1nc(-c2cc(C)n(C)c2C)cs1,-7.0*[inhibitor],nt,78,-4,nt,105,6,96
Cc1ccc(-n2nnnc2SCC(=O)NC2CCCc3ccccc32)cc1 (configuration not stated),101,6,140*,-1,i,103,1,104
C#CCOCCOCCOCCNc1nc(N2CCOCC2)nc(N2CCN(C(=O)CCCCCCCCCCNC(=O)[C@H](CO)n3cc(CCCSC)nn3)CC2)n1,nt,2,nt,nt,nt,nt,nt,nt
O=C(Nn1c(O)c(C=C2N=c3ccccc3=N2)sc1=S)c1ccc(Cl)cc1,nt,-23,nt,nt,i,nt,nt,nt
CC(=O)c1ccccc1N(C(=O)c1ccco1)C(C(=O)NC1CCCC1)c1ccc(C)cc1 (configuration not stated),98,0,99,1,i,nt,nt,nt
S=C(NCc1ccncc1)Nc1cccc(Cl)c1,106,9,106,5,i,nt,nt,nt
Cc1ccc(C(c2c(C)nn(-c3ccccc3)c2N)c2c(C)nn(-c3ccccc3)c2N)cc1,96,-5,99,-1,i,nt,nt,nt
CCCCN1C(=N)N([C@@H](C)CN2CCC[C@H]2CN2C(N)=NC[C@@H]2Cc2ccccc2)C[C@H]1[C@H](C)CC,nt,19,nt,nt,nt,nt,nt,nt
Cc1ccn2c(NC(=O)c3cccs3)c(-c3ccccc3)nc2c1,98,4,95,5,i,nt,nt,nt
COc1ccc([C@H]2C(C#N)=C([S-])N[C@](C)(O)[C@@H]2[n+]2ccccc2)cc1,89,nt,82,-10,i,nt,nt,nt
Cc1ccc(-c2ccc(SCC(=O)c3ccccc3)nn2)cc1,63*[inhibitor],11,95,13,i,98,0,101
Cc1ccc(S(=O)(=O)n2ccc3c(OCCOCCNCc4ccc(F)cc4)cccc32)cc1,225*,38,109,54*,i,191,60,94
CC(C(=O)Nc1ccc(OCc2ccccc2)cc1)N1CCCC1 (configuration not stated),105,-5,103,6,i,nt,nt,nt
O=C(O)c1cc(N/N=C/c2ccc(OCc3ccccc3)cc2)ccc1Cl,186*,-9,112,134*,i,99,1,102
CCCCC1=CC2=C(c3ccco3)C(=O)C(C)(OC(=O)c3ccc(OC)cc3)C(=O)C2=CN1Cc1ccc2c(c1)OCO2 (configuration not stated),138*,?,120,1,i,83,-9,87
COc1ccc(C2c3ccc4ccccc4c3Oc3ncn(Cc4ccco4)c(=N)c32)cc1OC (configuration not stated),161*,-10,103,34,i,147,33,109
CCN1C(N(C)CCc2cccs2)=N[C@@H](c2ccccc2)C(C(=O)OC)=C1C,109,14,102,0,i,nt,nt,nt

# From PubChem BioAssay
